Reference: PubChem BioAssay (NCATS)
Where “and” joins values, the source holds several entries; their conditions need not be identical. Equal entries are not always repeated. Inconclusive results are not listed. Calls of active or inactive are those of the source. Unless noted, the call rests on the fitted dose curve; in most records, active means well fitted inhibition curve with a large enough effect; inconclusive means small, poorly fitted or top-dose-only effect; inactive means flat fitted curve, though single readings scatter.

Tests used:
[1] = Drug repurposing screens with cells derived from glioblastoma tumor samples (AID 1345199); conditions: GBM patient neurospheres viability, ATP luminescence, 48 h; further: nearly all actives have a fitted effect of over 40% in size; further: potency means the concentration at half of the fitted maximal effect; on activity, negative = cell killing: on the % scale 0 is the no-effect control and ±100 the full control effect
How it was run: (§1)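 Four patient lines of CD133+ GBM neurospheres were screened at several concentrations; hits were retested in those lines plus three slower-growing GBM lines, using 48-hour treatment and ATP-based viability.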

astro = control astrocytes; test: as above; conditions: viability, ATP luminescence, 48 h; series mostly up to 45.9 µM
How it was run: as §1

[2] = target: Nuclear receptor subfamily 1 group I member 2 (Rattus norvegicus) (UniProt Q9R1A7); test: qHTS assay for small molecule activators of the rat pregnane X receptor (rPXR) signaling pathway (AID 651751; call rule not given here; further: 0% is about no effect); conditions: rPXR reporter cells, luciferase (One-Glo), 24 h
Nuclear receptor subfamily 1 group I member 2 (Rattus norvegicus), sequence (Q9R1A7 whole entry, looked up): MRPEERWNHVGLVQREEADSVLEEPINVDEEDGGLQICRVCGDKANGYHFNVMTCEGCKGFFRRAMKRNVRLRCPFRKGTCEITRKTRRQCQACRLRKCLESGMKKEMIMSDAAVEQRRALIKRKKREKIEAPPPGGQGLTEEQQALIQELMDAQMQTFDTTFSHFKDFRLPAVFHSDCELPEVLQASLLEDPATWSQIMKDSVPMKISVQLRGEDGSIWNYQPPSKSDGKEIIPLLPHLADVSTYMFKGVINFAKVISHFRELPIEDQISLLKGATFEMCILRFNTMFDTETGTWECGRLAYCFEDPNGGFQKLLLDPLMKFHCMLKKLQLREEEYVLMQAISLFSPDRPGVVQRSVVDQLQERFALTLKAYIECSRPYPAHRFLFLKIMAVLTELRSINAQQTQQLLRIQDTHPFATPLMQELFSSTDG

[3] = qHTS assay for small molecule activators of the human pregnane X receptor (PXR) signaling pathway (AID 720659; call rule not given here; further: 0% is about no effect); conditions: DPX-2 HepG2 CYP3A4-luciferase, 24 h; series mostly up to 92.3 µM
[4] = at 20 µM (top of the series), tumour line C
[5] = at 21.2 µM (top of the series), tumour line B
[6] = at 21.2 µM (top of the series), tumour line D
[7] = at 45.9 µM (top of the series), tumour line B
[8] = at 45.9 µM (top of the series), tumour line D
[9] = at 46 µM (top of the series), tumour line A
[10] = at 46.1 µM (top of the series), tumour line C
[11] = at 21.3 µM (top of the series), tumour line A

CCN(CC)Cc1cc(Nc2ccnc3cc(Cl)ccc23)ccc1O
active: Potency ([1]; tumour line A) 12.6 µM | Potency ([1]; tumour line D) 14.1 µM
inactive: activity, negative = cell killing [1, 4] -18.3% | Potency (astro)

CC1(C)S[C@@H]2[C@H](NC(=O)C(N)c3ccccc3)C(=O)N2[C@H]1C(=O)OC1OC(=O)c2ccccc21 (some centres undefined)
inactive: activity, negative = cell killing [1, 4] -5.29% | activity, negative = cell killing [1, 5] -22.1% | activity, negative = cell killing [1, 6] -10.3% | Potency (astro)

CCCCCCCC(=O)O
inactive: activity, negative = cell killing [1, 7] -7.1% | activity, negative = cell killing [1, 8] -17.5% | activity, negative = cell killing [1, 9] -22.2% | activity, negative = cell killing [1, 10] -13.3% | Potency (astro) | max response [2] 2.58% and -1.34% | outcome [3]

OCCO[C@@H]1[C@@H](O)[C@H](O)[C@@H](CO)O[C@@H]1O
inactive: activity, negative = cell killing [1, 7] -12.3% | activity, negative = cell killing [1, 8] -11.5% | activity, negative = cell killing [1, 9] -14.9% | activity, negative = cell killing [1, 10] -19.4% | Potency (astro)

CC(=O)OCC(=O)[C@@]12OC3(CCCC3)O[C@@H]1C[C@H]1[C@@H]3CCC4=CC(=O)C=C[C@]4(C)[C@@]3(F)[C@@H](O)C[C@@]12C
inactive: activity, negative = cell killing [1, 7] -7.71% | activity, negative = cell killing [1, 8] -10.7% | activity, negative = cell killing [1, 10] 3.06% | Potency (astro)

C[C@]12O[C@H](C[C@]1(O)CO)n1c3ccccc3c3c4c(c5c6ccccc6n2c5c31)CNC4=O
inactive: activity, negative = cell killing [1, 10] -97.6%
active: Potency ([1]; tumour line A) 7.08 µM | Potency ([1]; tumour line B) 4.47 µM | Potency ([1]; tumour line D) 3.16 µM | Potency (astro) 0.447 µM

CC1(C)S[C@@H]2[C@H](NC(=O)C(C(=O)O)c3ccsc3)C(=O)N2[C@H]1C(=O)O (some centres undefined)
inactive: activity, negative = cell killing [1, 7] 5.71% | activity, negative = cell killing [1, 8] -0.709% | activity, negative = cell killing [1, 9] 0.915% | activity, negative = cell killing [1, 10] -15.8% | Potency (astro)

O=C(O)c1cc(=O)c2c3nc4ccccc4oc-3cc(=O)c2[nH]1
inactive: activity, negative = cell killing [1, 7] -7.08% | activity, negative = cell killing [1, 8] -5.52% | activity, negative = cell killing [1, 9] -20.9% | activity, negative = cell killing [1, 10] -22.4% | Potency (astro)

CCCC(=O)O[C@]1(C(=O)COC(C)=O)CC[C@H]2[C@@H]3C[C@H](F)C4=CC(=O)C=C[C@]4(C)[C@@]3(F)[C@@H](O)C[C@@]21C
inactive: activity, negative = cell killing [1, 7] -13.7% | activity, negative = cell killing [1, 8] -22.5% | activity, negative = cell killing [1, 9] -29.1% | activity, negative = cell killing [1, 10] -14.3% | Potency (astro)

CC(=O)OCC(=O)[C@@]1(O)CC[C@H]2[C@@H]3C[C@H](C)C4=CC(=O)C=C[C@]4(C)[C@H]3[C@@H](O)C[C@@]21C
inactive: activity, negative = cell killing [1, 7] -16.5% | activity, negative = cell killing [1, 8] -18.9% | activity, negative = cell killing [1, 9] -15.4% | activity, negative = cell killing [1, 10] 1.15% | Potency (astro)

O=C(O)CCC(=O)C(=O)O
inactive: activity, negative = cell killing [1, 7] -7.95% | activity, negative = cell killing [1, 8] 2.23% | activity, negative = cell killing [1, 9] -23.8% | activity, negative = cell killing [1, 10] 3.09% | Potency (astro) | max response [2] 0.868% | outcome [3]

C#CCOc1ccc2c(C)cc(=O)oc2c1
inactive: activity, negative = cell killing [1, 7] -16.6% | activity, negative = cell killing [1, 8] -17.5% | activity, negative = cell killing [1, 10] -16.5% | Potency (astro)

COC(=O)CCC(=O)CN
inactive: activity, negative = cell killing [1, 7] -21.7% | activity, negative = cell killing [1, 8] -18.7% | activity, negative = cell killing [1, 9] -28.4% | activity, negative = cell killing [1, 10] -13.1% | Potency (astro)

CC1(C)C(C=C(Cl)Cl)C1C(=O)OCc1cccc(Oc2ccccc2)c1 (centres undefined)
inactive: activity, negative = cell killing [1, 7] -14.8% | activity, negative = cell killing [1, 8] -15.5% | activity, negative = cell killing [1, 10] 6.86% | Potency (astro)

O=C(O)c1cc(O)c2c(c1)[O][Bi][O]2
inactive: activity, negative = cell killing [1, 7] -11.9% | activity, negative = cell killing [1, 8] -5.77% | activity, negative = cell killing [1, 9] -19.4% | activity, negative = cell killing [1, 10] 3.44% | Potency (astro)

CC[N+](CC)(CC)CCC(O)(c1ccccc1)C1CCCCC1 (centres undefined)
inactive: activity, negative = cell killing [1, 4] 3.9% | activity, negative = cell killing [1, 5] -4.74% | activity, negative = cell killing [1, 6] 0.449% | Potency (astro)

CCC(=O)OCC(=O)[C@@]1(OC(=O)CC)[C@H](C)C[C@H]2[C@H]3[C@H]([C@@H](O)C[C@@]21C)[C@@]1(C)C=CC(=O)C=C1C[C@H]3Cl
inactive: activity, negative = cell killing [1, 4] -8.97% | activity, negative = cell killing [1, 5] -7.29% | activity, negative = cell killing [1, 6] -17.3% | Potency (astro)

O=C(O)C1CCCN1 (centres undefined)
inactive: activity, negative = cell killing [1, 7] -8.24% | activity, negative = cell killing [1, 8] -1.47% | activity, negative = cell killing [1, 10] -1.4% | Potency (astro)

O=C(O)CN(CCN(CC(=O)O)CC(=O)O)CC(=O)O
inactive: activity, negative = cell killing [1, 7] -9.39% | activity, negative = cell killing [1, 8] -15% | activity, negative = cell killing [1, 9] -14.7% | activity, negative = cell killing [1, 10] -16.4% | Potency (astro) | max response [2] 0.191% and 7.12%

IC(I)I
inactive: activity, negative = cell killing [1, 7] -9.98% | activity, negative = cell killing [1, 8] -13.1% | activity, negative = cell killing [1, 9] -9.65% | activity, negative = cell killing [1, 10] 2.5% | Potency (astro) | max response [2] 0.127% and 1.54% | outcome [3]

CCOC(C)=O
inactive: activity, negative = cell killing [1, 7] -6.99% | activity, negative = cell killing [1, 8] -8.33% | activity, negative = cell killing [1, 9] -18.3% | activity, negative = cell killing [1, 10] 2.8% | Potency (astro) | outcome [3]

Nc1ncnc2c1ncn2[C@@H]1O[C@H](COP(=O)(O)OP(=O)(O)OP(=O)(O)O)[C@@H](O)[C@H]1O
inactive: activity, negative = cell killing [1, 7] 15.4% | activity, negative = cell killing [1, 8] -9.21% | activity, negative = cell killing [1, 9] -1.48% | activity, negative = cell killing [1, 10] 38.9% | Potency (astro)

CNc1cc(OC)c(C(=O)N[C@H]2CCN(Cc3ccccc3)[C@H]2C)cc1Cl
inactive: activity, negative = cell killing [1, 7] -17.5% | Potency (astro)
active: Potency ([1]; tumour line A) 7.08 µM | Potency ([1]; tumour line D) 20 µM

C[C@@H]1[C@H](O)[C@@H](C)/C=C/C=C\C=C\C=C\C=C\C=C\C=C\[C@H](O[C@@H]2O[C@H](C)[C@@H](O)[C@H](N)[C@@H]2O)C[C@@H]2O[C@](O)(C[C@@H](O)C[C@@H](O)[C@H](O)CC[C@@H](O)C[C@@H](O)CC(=O)O[C@H]1C)C[C@H](O)[C@H]2C(=O)O (stereo in doubt)
inactive: activity, negative = cell killing [1, 7] -6.2% | activity, negative = cell killing [1, 8] -9.92% | activity, negative = cell killing [1, 9] -13.6% | activity, negative = cell killing [1, 10] -5.87% | Potency (astro)

CCCC(=O)Nc1ncnc2c1ncn2[C@@H]1O[C@@H]2COP(=O)(O)O[C@H]2[C@H]1OC(=O)CCC
inactive: activity, negative = cell killing [1, 7] -14.5% | activity, negative = cell killing [1, 8] -5% | activity, negative = cell killing [1, 9] -18.2% | activity, negative = cell killing [1, 10] -13.8% | Potency (astro)

CNC(C)[C@@H]1CC[C@@H](N)[C@@H](O[C@H]2[C@H](O)[C@@H](O[C@H]3OC[C@](C)(O)[C@H](NC)[C@H]3O)[C@H](N)C[C@@H]2N)O1 (some centres undefined)
inactive: activity, negative = cell killing [1, 4] -7.4% | activity, negative = cell killing [1, 5] -11.6% | activity, negative = cell killing [1, 6] 12.7% | activity, negative = cell killing [1, 11] -18.8% | Potency (astro)

CC1(C)S[C@@H]2[C@H](NC(=O)[C@@H](NC(=O)N3CCNC3=O)c3ccccc3)C(=O)N2[C@H]1C(=O)O
inactive: activity, negative = cell killing [1, 4] -8.8% | activity, negative = cell killing [1, 5] -3.93% | activity, negative = cell killing [1, 6] -6.96% | activity, negative = cell killing [1, 11] -17.7% | Potency (astro)

CN(C)CC/C=C1/c2ccccc2CSc2ccccc21
inactive: activity, negative = cell killing [1, 4] -1.3% | activity, negative = cell killing [1, 5] -26.2% | Potency (astro)
active: Potency ([1]; tumour line A) 12.6 µM | Potency ([1]; tumour line D) 12.6 µM

CC(=O)O[C@]1(C(C)=O)CC[C@H]2[C@@H]3CCC4=CC(=O)CC[C@]4(C)[C@@]3(F)[C@@H](O)C[C@@]21C
inactive: activity, negative = cell killing [1, 7] -7.13% | activity, negative = cell killing [1, 8] -7.73% | activity, negative = cell killing [1, 9] 6.04% | activity, negative = cell killing [1, 10] 8.8% | Potency (astro)

CC(=O)N(CC(C)C(=O)O)c1c(I)cc(I)c(N)c1I (centres undefined)
inactive: activity, negative = cell killing [1, 4] -1.12% | activity, negative = cell killing [1, 5] -5.01% | activity, negative = cell killing [1, 6] -13.7% | activity, negative = cell killing [1, 11] -23.8% | Potency (astro)
